Laboratory results as given in the supplement of paper PMC10849652.
Of roughly 7,900 targets only a part is listed; those with a hit were picked by preference. About 0.6% of all pairs of compound and target were hits.

How the values were obtained:
Experiment in all cases: log2 fold change, soluble protein after heating vs DMSO (PISA); higher = thermal stabilisation; K562 cells, 10 uM, 30 min; active = over 0.2 and 3.5 SD of the protein, either way, in both replicates (recomputed)
YAE1 = YAE1 (UniProt Q9NRH1)
How it was run: (§1)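 K562 cells at 2×10^6 cells/mL were exposed to 10 μM compound for 30 min, then aliquots were heated for 3 min across 48°C-58°C, pooled, and extracted in PBS containing 0.5% NP-40 at 4°C. The supernatant after 21,000xg for 90 min was taken as soluble protein and measured by TMTpro 16plex LC-MS/MS with channel sums equalised. Thermal stability is reported relative to control samples, with values from duplicates. Fold changes are given on a log2 scale.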

YBX1 = YBX1 (UniProt P67809)
How it was run: as §1

YES1 = YES1 (UniProt P07947)
How it was run: as §1

YIPF4 = YIPF4 (UniProt Q9BSR8)
How it was run: as §1

YIPF5 isoform 3 = YIPF5 isoform 3 (UniProt Q969M3)
How it was run: as §1

YIPF6 = YIPF6 (UniProt Q96EC8)
How it was run: as §1

YLPM1 = YLPM1 (UniProt P49750)
How it was run: as §1

YOD1 = YOD1 (UniProt Q5VVQ6)
How it was run: as §1

YWHAB = YWHAB (UniProt P31946)
How it was run: as §1

YWHAQ = YWHAQ (UniProt P27348)
How it was run: as §1

YWHAZ [1] = target: YWHAZ (UniProt E7ESK7)
How it was run: as §1

YWHAZ [2] = target: YWHAZ (UniProt P63104)
How it was run: as §1

YY1 = YY1 (UniProt P25490)
How it was run: as §1

ZADH2 = ZADH2 (UniProt Q8N4Q0)
How it was run: as §1

ZBTB17 isoform 2 = ZBTB17 isoform 2 (UniProt Q13105)
How it was run: as §1

ZBTB21 = ZBTB21 (UniProt Q9ULJ3)
How it was run: as §1

ZBTB43 = ZBTB43 (UniProt O43298)
How it was run: as §1

ZC3H18 = ZC3H18 (UniProt Q86VM9)
How it was run: as §1

YPEL5 = YPEL5 (UniProt P62699)
How it was run: as §1

Measured: log2 fold change

Sequence of YLPM1 (P49750 whole entry, looked up): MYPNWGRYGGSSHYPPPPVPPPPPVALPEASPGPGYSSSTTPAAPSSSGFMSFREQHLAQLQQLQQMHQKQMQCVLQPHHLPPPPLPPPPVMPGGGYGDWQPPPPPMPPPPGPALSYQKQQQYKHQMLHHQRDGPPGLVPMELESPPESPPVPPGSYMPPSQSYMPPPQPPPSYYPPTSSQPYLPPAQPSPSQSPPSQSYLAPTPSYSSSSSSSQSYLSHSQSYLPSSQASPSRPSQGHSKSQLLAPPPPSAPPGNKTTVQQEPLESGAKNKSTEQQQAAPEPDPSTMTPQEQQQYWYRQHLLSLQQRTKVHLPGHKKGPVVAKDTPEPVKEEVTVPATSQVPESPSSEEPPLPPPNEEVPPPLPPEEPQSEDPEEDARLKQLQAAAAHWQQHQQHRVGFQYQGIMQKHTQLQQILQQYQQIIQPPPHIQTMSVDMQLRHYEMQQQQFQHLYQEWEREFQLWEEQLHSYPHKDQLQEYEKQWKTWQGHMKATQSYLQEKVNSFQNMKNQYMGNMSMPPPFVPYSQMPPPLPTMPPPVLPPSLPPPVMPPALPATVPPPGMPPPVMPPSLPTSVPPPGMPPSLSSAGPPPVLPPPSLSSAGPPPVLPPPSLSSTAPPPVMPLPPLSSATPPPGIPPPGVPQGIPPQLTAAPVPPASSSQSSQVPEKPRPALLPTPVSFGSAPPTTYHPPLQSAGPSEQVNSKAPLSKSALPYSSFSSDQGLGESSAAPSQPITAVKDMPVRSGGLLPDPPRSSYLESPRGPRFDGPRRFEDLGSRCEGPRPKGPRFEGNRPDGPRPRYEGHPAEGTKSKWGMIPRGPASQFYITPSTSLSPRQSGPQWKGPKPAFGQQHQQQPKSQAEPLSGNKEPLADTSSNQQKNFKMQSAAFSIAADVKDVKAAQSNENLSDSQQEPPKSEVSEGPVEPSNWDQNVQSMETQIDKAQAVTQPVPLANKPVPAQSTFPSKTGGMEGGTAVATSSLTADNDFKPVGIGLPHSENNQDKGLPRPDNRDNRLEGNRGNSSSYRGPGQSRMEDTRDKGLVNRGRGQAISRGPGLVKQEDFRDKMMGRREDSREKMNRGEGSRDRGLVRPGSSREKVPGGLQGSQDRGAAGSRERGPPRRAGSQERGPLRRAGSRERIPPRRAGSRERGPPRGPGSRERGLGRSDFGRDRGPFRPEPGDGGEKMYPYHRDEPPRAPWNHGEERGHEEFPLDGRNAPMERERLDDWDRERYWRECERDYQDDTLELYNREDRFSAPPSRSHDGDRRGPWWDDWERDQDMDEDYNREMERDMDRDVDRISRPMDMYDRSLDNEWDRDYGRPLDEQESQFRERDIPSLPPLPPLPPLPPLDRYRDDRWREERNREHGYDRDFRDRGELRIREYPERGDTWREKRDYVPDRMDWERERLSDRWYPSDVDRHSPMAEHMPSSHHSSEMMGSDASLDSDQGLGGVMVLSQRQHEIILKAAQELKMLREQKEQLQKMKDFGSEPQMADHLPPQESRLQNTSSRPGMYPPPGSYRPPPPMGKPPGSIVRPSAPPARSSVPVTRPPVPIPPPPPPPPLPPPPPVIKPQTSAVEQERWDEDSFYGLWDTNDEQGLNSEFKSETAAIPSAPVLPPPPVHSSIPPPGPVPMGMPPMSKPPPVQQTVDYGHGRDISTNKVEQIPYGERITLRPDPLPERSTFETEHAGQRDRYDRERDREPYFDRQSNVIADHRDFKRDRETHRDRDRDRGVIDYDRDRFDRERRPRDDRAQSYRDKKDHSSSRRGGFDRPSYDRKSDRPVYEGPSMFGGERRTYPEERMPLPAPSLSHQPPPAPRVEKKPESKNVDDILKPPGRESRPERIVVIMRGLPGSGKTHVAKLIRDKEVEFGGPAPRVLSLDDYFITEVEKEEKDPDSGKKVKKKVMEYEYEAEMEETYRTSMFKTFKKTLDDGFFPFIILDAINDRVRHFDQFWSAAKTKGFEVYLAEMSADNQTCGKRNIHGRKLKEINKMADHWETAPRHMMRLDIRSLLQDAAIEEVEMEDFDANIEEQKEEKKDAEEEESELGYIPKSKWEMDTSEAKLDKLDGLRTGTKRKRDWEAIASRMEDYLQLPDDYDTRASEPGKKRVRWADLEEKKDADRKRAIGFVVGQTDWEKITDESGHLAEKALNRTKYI
Sequence of YES1 (P07947 whole entry, looked up): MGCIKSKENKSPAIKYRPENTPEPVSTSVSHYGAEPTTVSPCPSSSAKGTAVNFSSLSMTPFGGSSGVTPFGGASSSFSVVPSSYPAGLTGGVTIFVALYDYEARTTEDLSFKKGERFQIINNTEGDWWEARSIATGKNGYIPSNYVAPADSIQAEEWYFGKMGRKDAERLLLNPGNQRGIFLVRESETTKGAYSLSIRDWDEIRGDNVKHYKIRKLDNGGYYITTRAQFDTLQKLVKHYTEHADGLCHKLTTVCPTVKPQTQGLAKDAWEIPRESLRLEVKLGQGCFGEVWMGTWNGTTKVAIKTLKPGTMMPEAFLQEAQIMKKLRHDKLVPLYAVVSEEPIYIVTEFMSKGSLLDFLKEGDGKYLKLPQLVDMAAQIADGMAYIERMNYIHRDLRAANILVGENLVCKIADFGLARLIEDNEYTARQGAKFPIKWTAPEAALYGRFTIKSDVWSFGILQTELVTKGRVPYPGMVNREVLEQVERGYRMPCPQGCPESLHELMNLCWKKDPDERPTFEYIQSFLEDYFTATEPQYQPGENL
Sequence of YWHAZ (UniProt P63104) (P63104 whole entry, looked up): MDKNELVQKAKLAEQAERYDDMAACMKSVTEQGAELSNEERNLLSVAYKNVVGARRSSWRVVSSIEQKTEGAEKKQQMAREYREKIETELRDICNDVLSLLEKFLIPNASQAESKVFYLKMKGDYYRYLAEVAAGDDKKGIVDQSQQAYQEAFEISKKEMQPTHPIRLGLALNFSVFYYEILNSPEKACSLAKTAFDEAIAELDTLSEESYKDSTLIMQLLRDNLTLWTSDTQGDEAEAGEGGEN
Sequence of YBX1 (P67809 whole entry, looked up): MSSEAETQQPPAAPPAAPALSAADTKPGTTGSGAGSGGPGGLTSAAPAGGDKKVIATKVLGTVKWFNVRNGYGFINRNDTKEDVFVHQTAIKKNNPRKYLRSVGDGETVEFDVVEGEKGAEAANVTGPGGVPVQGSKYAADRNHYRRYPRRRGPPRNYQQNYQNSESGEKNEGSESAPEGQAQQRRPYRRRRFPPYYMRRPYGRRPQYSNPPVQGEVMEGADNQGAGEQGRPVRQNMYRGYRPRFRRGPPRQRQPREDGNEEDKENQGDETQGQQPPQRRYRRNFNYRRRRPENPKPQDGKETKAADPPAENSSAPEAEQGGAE
Sequence of YWHAQ (P27348 whole entry, looked up): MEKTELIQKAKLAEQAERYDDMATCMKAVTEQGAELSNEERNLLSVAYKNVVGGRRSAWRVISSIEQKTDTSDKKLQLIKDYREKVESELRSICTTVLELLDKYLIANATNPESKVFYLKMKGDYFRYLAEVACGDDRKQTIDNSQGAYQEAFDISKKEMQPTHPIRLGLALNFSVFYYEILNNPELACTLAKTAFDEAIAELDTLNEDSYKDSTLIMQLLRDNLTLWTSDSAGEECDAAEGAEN
Sequence of YPEL5 (P62699 whole entry, looked up): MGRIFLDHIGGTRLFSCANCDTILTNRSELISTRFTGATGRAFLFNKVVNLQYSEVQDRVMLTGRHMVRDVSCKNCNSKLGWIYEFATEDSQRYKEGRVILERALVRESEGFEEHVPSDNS
Sequence of ZADH2 (Q8N4Q0 whole entry, looked up): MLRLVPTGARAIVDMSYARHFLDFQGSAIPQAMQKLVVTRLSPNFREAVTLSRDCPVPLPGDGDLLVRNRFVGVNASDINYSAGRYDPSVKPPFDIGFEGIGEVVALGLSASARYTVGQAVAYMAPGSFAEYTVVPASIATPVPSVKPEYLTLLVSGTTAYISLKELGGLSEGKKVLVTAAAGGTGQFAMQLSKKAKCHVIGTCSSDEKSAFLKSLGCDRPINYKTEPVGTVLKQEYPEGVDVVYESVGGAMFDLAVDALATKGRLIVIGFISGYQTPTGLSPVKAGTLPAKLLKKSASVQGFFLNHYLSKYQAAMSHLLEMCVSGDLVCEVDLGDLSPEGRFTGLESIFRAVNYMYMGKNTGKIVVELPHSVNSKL
Sequence of YAE1 (Q9NRH1 whole entry, looked up): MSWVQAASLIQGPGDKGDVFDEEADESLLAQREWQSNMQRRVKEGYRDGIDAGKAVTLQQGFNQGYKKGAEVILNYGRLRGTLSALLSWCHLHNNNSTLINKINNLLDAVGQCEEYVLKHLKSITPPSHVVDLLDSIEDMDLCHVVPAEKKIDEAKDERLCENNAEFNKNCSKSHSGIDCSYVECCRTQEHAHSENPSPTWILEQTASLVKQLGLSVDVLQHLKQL
Sequence of ZBTB43 (O43298 whole entry, looked up): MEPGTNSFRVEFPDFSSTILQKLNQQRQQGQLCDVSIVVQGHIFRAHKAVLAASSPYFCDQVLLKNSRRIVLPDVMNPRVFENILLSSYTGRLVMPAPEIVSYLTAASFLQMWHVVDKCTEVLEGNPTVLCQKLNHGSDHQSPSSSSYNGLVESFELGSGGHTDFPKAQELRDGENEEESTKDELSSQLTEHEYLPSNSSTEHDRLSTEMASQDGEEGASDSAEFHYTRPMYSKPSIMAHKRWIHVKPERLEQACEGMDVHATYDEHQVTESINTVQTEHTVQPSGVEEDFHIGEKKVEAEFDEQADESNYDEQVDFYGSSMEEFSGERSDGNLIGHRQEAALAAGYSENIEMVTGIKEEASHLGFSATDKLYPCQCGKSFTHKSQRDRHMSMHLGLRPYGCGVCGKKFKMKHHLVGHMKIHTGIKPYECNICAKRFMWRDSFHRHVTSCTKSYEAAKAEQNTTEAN
Sequence of YWHAB (P31946 whole entry, looked up): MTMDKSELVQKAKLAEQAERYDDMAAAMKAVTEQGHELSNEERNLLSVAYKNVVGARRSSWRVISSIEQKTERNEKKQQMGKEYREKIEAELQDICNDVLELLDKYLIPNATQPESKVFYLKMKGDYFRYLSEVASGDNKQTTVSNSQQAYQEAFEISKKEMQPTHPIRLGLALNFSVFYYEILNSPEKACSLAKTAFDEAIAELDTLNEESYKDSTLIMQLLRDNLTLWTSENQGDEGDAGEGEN

NC1(Cc2ccc(Cl)cc2)CCN(c2ncnc3[nH]ccc23)CC1
inactive: YAE1 -0.022 | YBX1 -0.159 | YES1 -0.059 | YIPF4 -0.016 | YIPF5 isoform 3 0.126 | YIPF6 -0.015 | YLPM1 0.102 | YOD1 -0.037 | YWHAB 0.028 | YWHAQ 0.029 | YWHAZ [1] 0.07 | YWHAZ [2] 0.059 | YY1 0.066 | ZADH2 0.008 | ZBTB17 isoform 2 -0.199 | ZBTB21 0.024 | ZBTB43 -0.053 | ZC3H18 -0.124

Cc1cn(-c2cc(NC(=O)c3ccc(C)c(Nc4nccc(-c5cccnc5)n4)c3)cc(C(F)(F)F)c2)cn1 [nilotinib]
inactive: YAE1 -0.023 | YBX1 0.033 | YES1 -0.033 | YIPF4 0.046 | YIPF5 isoform 3 0.021 | YIPF6 0.063 | YLPM1 -0.044 | YOD1 -0.061 | YPEL5 -0.237 | YWHAB 0.039 | YWHAQ 0.018 | YWHAZ [2] 0.04 | YY1 -0.033 | ZADH2 0.04 | ZBTB21 0.023 | ZBTB43 -0.157 | ZC3H18 0.099

CS(=O)(=O)c1ccc(-c2cnc(N)c(C(=O)Nc3ccccc3)n2)cc1
inactive: YAE1 0.011 | YBX1 -0.101 | YIPF4 0.013 | YIPF5 isoform 3 -0.093 | YIPF6 0.199 | YLPM1 -0.051 | YOD1 0.117 | YPEL5 0.152 | YWHAB 0.017 | YWHAQ -0.013 | YWHAZ [2] -0.017 | YY1 -0.061 | ZADH2 -0.063 | ZBTB17 isoform 2 -0.013 | ZBTB21 0.048 | ZBTB43 0.021 | ZC3H18 -0.056

Cc1cc(Nc2cc(N3CCN(C)CC3)nc(Sc3ccc(NC(=O)C4CC4)cc3)n2)n[nH]1 [tozasertib]
inactive: YAE1 0.033 | YBX1 -0.041 | YES1 -0.45 | YIPF4 0.079 | YIPF5 isoform 3 -0.089 | YIPF6 -0.066 | YLPM1 -0.051 | YOD1 0.043 | YWHAB 0.019 | YWHAQ 0.046 | YWHAZ [1] 0.176 | YWHAZ [2] 0.045 | YY1 0.099 | ZADH2 0.014 | ZBTB17 isoform 2 0.299 | ZBTB21 -0.219 | ZBTB43 0.063 | ZC3H18 0.061

CN1CCc2c(c3ccccc3n2Cc2ccc(C(=O)NO)cc2)C1 [Tubastatin A]
inactive: YAE1 -0.018 | YBX1 0.022 | YES1 0.094 | YIPF4 -0.028 | YIPF5 isoform 3 -0.103 | YIPF6 -0.01 | YLPM1 0.039 | YOD1 0.072 | YWHAB -0.014 | YWHAQ -0.026 | YWHAZ [1] 0.102 | YWHAZ [2] -0.004 | YY1 -0.011 | ZADH2 -0.007 | ZBTB17 isoform 2 0.049 | ZBTB21 -0.132 | ZBTB43 -0.018 | ZC3H18 0.129

Nc1ccccc1NC(=O)c1ccc(CNC(=O)OCc2cccnc2)cc1 [entinostat]
inactive: YAE1 0.011 | YBX1 -0.073 | YIPF4 -0.04 | YIPF5 isoform 3 -0.05 | YIPF6 0.228 | YLPM1 -0.064 | YOD1 -0.143 | YPEL5 -0.187 | YWHAB -0.042 | YWHAQ 0.116 | YWHAZ [2] 0.032 | YY1 0.053 | ZADH2 -0.04 | ZBTB17 isoform 2 -0.14 | ZBTB21 -0.074 | ZBTB43 -0.091 | ZC3H18 0.021

CNC(=O)c1ccc(Nc2ncc(C(F)(F)F)c(NCc3nccnc3N(C)S(C)(=O)=O)n2)cc1 [defactinib]
active: YY1 -0.299
inactive: YAE1 0.026 | YBX1 0.301 | YES1 -0.199 | YIPF4 -0.016 | YIPF5 isoform 3 -0.019 | YIPF6 -0.041 | YLPM1 -0.019 | YOD1 -0.103 | YPEL5 -0.073 | YWHAB -0.022 | YWHAQ 0 | YWHAZ [2] 0 | ZADH2 0.025 | ZBTB21 -0.033 | ZBTB43 0.063 | ZC3H18 -0.234

NC(=O)Nc1cc(-c2cccc(F)c2)sc1C(=O)N[C@H]1CCCNC1
inactive: YAE1 -0.023 | YBX1 0.025 | YIPF4 0.066 | YIPF5 isoform 3 0.023 | YIPF6 -0.081 | YLPM1 -0.023 | YOD1 -0.079 | YPEL5 0.114 | YWHAB -0.027 | YWHAQ 0.065 | YWHAZ [2] 0.098 | YY1 0.037 | ZADH2 -0.074 | ZBTB17 isoform 2 -0.032 | ZBTB21 -0.083 | ZBTB43 -0.018 | ZC3H18 -0.037
